According to PubChem BioAssay (NCI):
The panel holds about 83,000 compounds, 20% with a hit somewhere; the sample as a whole holds those more often.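 How to read the values: 0–100, growth inhibition (40 = 60% inhibited); 0, no net growth; -100 to 0, cell death (-40 = 40% of starting cells died; -100 = all dead).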 Calls of active or inactive are those of the source.

Tested on: CAKI-1 renal
Assay: NCI-60 one-dose screen, 48 h (100 = growth as untreated, 0 = no growth, -100 = all killed)
Details: 10 µM
Method: Growth inhibition of the CAKI-1 human tumor cell line is measured as a screen for anti-cancer activity. Cells are grown in 96 well plates and exposed to the test compound for 48 hours. Compounds are tested at a single concentration, which is 10^-5 M for most compounds. The reported endpoint is percent growth (GI% or GIPRCNT), where numbers from 0 - 100% represent growth inhibition, and numbers from -100% - 0 represent cell death. For example, a value of 40 represents 60% growth inhibition. A value of 0 means no net growth occurred over the course of the experiment. A value of -40 indicates 40% of cells at the beginning of the experiment died by the end of the experiment. A value of -100 means all cells are dead at the end of the experiment.
NCI-60 Human Tumor Cell Lines Screen was performed using the standard one-dose NCI protocol, which is described in more detail at https://dtp.cancer.gov/discovery_development/nci-60/default.htm.
Compounds with GIPRCNT values below 10 were considered active. Activity score was based on GIPRCNT using the following formula: […]
Score is 0 for GIPRCNT values of 100 or above, 50 for GIPRCNT values of 0, and 100 for GIPRCNT values of -100.

SMILES | growth
CCOC(=O)C1=C(Nc2ccccc2)C(=O)OC12C(=O)Nc1ccccc12 (stereo not given) | 82.6% (inactive)
CC[C@]12C=CCN3CC[C@@]4(c5ccc(OC)cc5N(C)[C@H]4[C@@](O)(C(=O)OC)[C@@H]1OC(=O)CCCC[P+](C1CCCCC1)(C1CCCCC1)C1CCCCC1)[C@@H]32 | -24.1% (active)
COc1ccc(/C=C/C(=O)c2nc3ccccc3n2Cc2ccc(Br)cc2)cc1 | 68% (inactive)
O=C(/C=C/c1cccc(Br)c1)c1nc2ccccc2n1Cc1ccc(F)cc1 | 54.4% (inactive)
C[C@H]1[C@@H](Oc2ccc(-c3cn(-c4ccnc5cc(Cl)ccc45)nn3)cc2)O[C@@H]2OC3(C)CC[C@H]4[C@H](C)CC[C@@H]1[C@@]24OO3 | 25.6% (inactive)
COC(=O)C[C@](O)(CCCC(C)C)C(=O)O[C@H]1C(OC)=C[C@@]23CCCN2CCc2cc4c(cc2[C@@H]13)OCO4 | -3.49% (active)
COc1cc2cc(C(=O)N3C[C@@H](CCl)c4c3cc(OC(=O)N3CCN(C(=O)CCC(=O)N5CCN(C)CC5)[C@@H]5CSSC[C@@H]53)c3ccccc43)[nH]c2c(OC)c1OC | 13.9% (inactive)
COc1cc(OC)c(S(=O)(=O)N(CCCl)CCCl)cc1C(=O)/C=C/c1ccc(C)cc1 | 65.3% (inactive)
C[C@H]1[C@H](OC(=O)CCC(=O)N(CCCc2cn(-c3ccc(C#N)cc3)nn2)CCNc2ccnc3cc(Cl)ccc23)O[C@@H]2OC3(C)CC[C@H]4[C@H](C)CC[C@@H]1[C@@]24OO3 | 40.8% (inactive)
CC[C@@]12CC(C(=O)OC)=C3Nc4cc5c(cc4[C@@]34CCN(C[C@H]3O[C@H]31)[C@@H]24)[C@@H]1[C@H](O5)[C@@H](O)[C@@]2(CC)CC(C(=O)OC)=C3Nc4cc(OC)ccc4[C@@]34CCN1[C@@H]24 | 12.9% (inactive)
O=C(/C=C/c1cccc(Br)c1)c1nc2ccccc2n1Cc1ccc(Br)cc1 | 16.6% (inactive)
CC(C)C[C@H](NC(=O)CNC(=O)C[C@H]1O[C@@H]2OC3(C)CC[C@H]4[C@H](C)CC[C@@H]([C@H]1C)[C@@]24OO3)B(O)O | 19.2% (inactive)
C=CC[Se]C(=O)c1ccc(C(=O)[Se]CC=C)s1 | -83.9% (active)
CC1=C(C=O)C2=C(C)C3(CC3)[C@@](C)(O)C(=O)C2=C1 | 31.7% (inactive)
COc1cc2cc(C(=O)N3C[C@@H](CCl)c4c3cc(OC(=O)N3CCN(C)[C@@H]5CSSC[C@H]53)c3ccccc43)[nH]c2c(OC)c1OC | -9.91% (active)
CC(C)N=C([Se])NC(=O)c1cccs1 | 31.1% (inactive)
COC(=O)C[C@](O)(CCC(C)C)C(=O)O[C@@H]1C(OC)=C[C@]23CCCN2CCc2cc4c(cc2[C@H]13)OCO4 | -13.1% (active)
COC(=O)C[C@](O)(CCC(C)C)C(=O)O[C@H]1C(OC)=C[C@@]23CCCN2CCc2cc4c(cc2[C@@H]13)OCO4 | -28.4% (active)
CC12OOC(C)(OO1)C2CCC(=O)NCCNc1ccnc2cc(Cl)ccc12 (stereo not given) | 78.2% (inactive)
CC[C@]12C=CCN3CC[C@@]4(c5ccc(OC)cc5N(C)[C@H]4[C@@](O)(C(=O)OC)[C@@H]1OC(=O)CCC[P+](C1CCCCC1)(C1CCCCC1)C1CCCCC1)[C@@H]32 | -8.49% (active)

SMILES | growth
COc1cc(OC)c(/C=C/C(=O)c2nc3ccccc3n2Cc2ccc(F)cc2)c(OC)c1 | 56.2% (inactive)
O=C(/C=C/c1ccco1)c1nc2ccccc2n1Cc1ccc(Br)cc1 | 47.5% (inactive)
CCOP(=O)(CC(F)(F)C(F)(F)F)OCC | 2.63% (active)
CC[C@]12C=CCN3CC[C@@]4(c5ccc(OC)cc5N(C)[C@H]4[C@@](O)(C(=O)OC)[C@@H]1OC(=O)CCC[P+](c1ccc(C)cc1)(c1ccc(C)cc1)c1ccc(C)cc1)[C@@H]32 | -95.3% (active)
COC(=O)c1ccc(-n2cc(CCCN(CCNc3ccnc4cc(Cl)ccc34)C(=O)CCC(=O)O[C@@H]3O[C@@H]4OC5(C)CC[C@H]6[C@H](C)CC[C@@H]([C@H]3C)[C@@]46OO5)nn2)cc1 | 44.5% (inactive)
CN(C)CCc1cn(C2CCC2)c2cccc(O)c12 | 42.3% (inactive)
O=C(/C=C/c1ccco1)c1nc2ccccc2n1Cc1ccc(F)cc1 | 57.6% (inactive)
O=C([Se]C1C=CCCC1)c1ccc(C(=O)[Se]C2C=CCCC2)s1 (stereo not given) | -61.6% (active)
C#CCCCN(CCNc1ccnc2cc(Cl)ccc12)C(=O)CCC(=O)O[C@@H]1O[C@@H]2OC3(C)CC[C@H]4[C@H](C)CC[C@@H]([C@H]1C)[C@@]24OO3 | 41.4% (inactive)
O=C(/C=C/c1ccc(F)cc1)c1nc2ccccc2n1Cc1ccc(F)cc1 | 43.9% (inactive)
O=C(NC([Se])=NC1CCCCC1)c1ccccc1 | 32.4% (inactive)
O=C(/C=C/c1ccccc1)c1nc2ccccc2n1Cc1ccc(Br)cc1 | -19.2% (active)
CC12OOC(C)(OO1)C2CCC(=O)OCCNc1ccnc2cc(Cl)ccc12 (stereo not given) | -79.4% (active)
O=C(/C=C/c1ccc(Br)cc1)c1nc2ccccc2n1Cc1ccc(Br)cc1 | 16% (inactive)
CC(=O)Oc1ccccc1C(=O)[Se]C(=NC(C)C)NC(C)C | -98.5% (active)
C#CC[Se]C(=O)c1ccc2n[se]nc2c1 | 71.3% (inactive)
O=C(/C=C/c1ccc(F)cc1)c1nc2ccccc2n1Cc1ccc(Br)cc1 | -23% (active)
O=C(/C=C/c1ccc(Cl)cc1Cl)c1nc2ccccc2n1Cc1ccc(Br)cc1 | 65.1% (inactive)
O=C(/C=C/c1ccccc1)c1nc2ccccc2n1Cc1ccc(F)cc1 | 31.2% (inactive)
CC[C@]12C=CCN3CC[C@@]4(c5ccc(OC)cc5N(C)[C@H]4[C@@](O)(C(=O)OC)[C@@H]1OC(=O)CCC[P+](c1ccc(F)cc1)(c1ccc(F)cc1)c1ccc(F)cc1)[C@@H]32 | 73.1% (inactive)
